Avidin bead fluor: avidin bead compound fluorescence profile. Avidin beads, compound fluorescence 488/530 nm, flow cytometry; active compounds read high. fluorescence (KMESF) at 10 µM. hit rate 0.38% among 220,000; in the data active means fluorescence above about 47
RGS7-Gao reg: modulates binding of RGS7 to human Galphao; Multiplexed bead flow cytometry; actives lie on both sides; P09471; hit rate 0.35% among 220,000; AID 1439; binding response (% of control), % at 10 µM; in the data active means binding response below about 49% or above about 150%; inconclusive means no clear call, values can overlap the other calls; inactive means in between;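 further: fluorescent Galphao held in activated GDP-AlF4 state binding bead-coupled RGS7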
Target sequence (P09471 whole entry, looked up): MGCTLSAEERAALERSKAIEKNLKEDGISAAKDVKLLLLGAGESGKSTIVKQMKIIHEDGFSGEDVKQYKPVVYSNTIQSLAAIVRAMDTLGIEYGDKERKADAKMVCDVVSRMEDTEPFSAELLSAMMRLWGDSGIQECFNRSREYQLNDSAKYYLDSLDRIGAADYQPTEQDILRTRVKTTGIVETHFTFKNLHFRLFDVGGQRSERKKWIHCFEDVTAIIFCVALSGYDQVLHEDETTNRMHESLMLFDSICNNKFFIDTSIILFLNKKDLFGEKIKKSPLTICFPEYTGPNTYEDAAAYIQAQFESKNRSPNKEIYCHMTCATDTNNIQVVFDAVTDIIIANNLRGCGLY
RGS8-Gao reg: human RGS8-Galphao interaction regulation | P09471 | multiplexed bead flow cytometry, RGS8-Galphao binding; actives lie on both sides | response (percent of control binding), % at 10 µM | hit rate 0.34% among 220,000; in the data active means response below about 60% or above about 140%; inactive means in between;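 further: Galphao activated as the GDP aluminium fluoride complex binding bead-coupled RGS8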
RGS4-Gao reg: human RGS4-Galphao interaction regulation. P09471. Multiplexed bead flow cytometry, RGS4-Galphao binding; actives lie on both sides. binding response (% of control), % at 10 µM. hit rate 0.33% among 220,000; in the data active means binding response below about 49% or above about 150%; inactive means in between;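 further: fluorescent Galphao activated with aluminum fluoride binding bead-coupled RGS4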
RGS16-Gao: regulators of human RGS16-Galphao interaction; binding response (% of control), % at 10 µM; AID 1441; bead-based flow cytometry RGS16-Galphao binding, fluorescence; actives lie on both sides; hit rate 0.38% among 220,000;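 further: Galphao activated by GDP with aluminum fluoride before binding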
GSH bead fluor: GSH bead compound fluorescence profile; fluorescence (KMESF) at 10 µM; GSH beads flow cytometry, compound fluorescence 488/530 nm; active compounds read high; hit rate 0.25% among 190,000; in the data active means fluorescence above about 89;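 further: glutathione beads carrying GST-tagged Bcl family fusion proteins plus one bare bead set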
RGS-Gao: RGS4-Galphao interaction regulator (human) | AID 1504 | multiplexed bead flow cytometry, RGS–Galpha-o binding | shares compounds with RGS16-Gao | RGS4–Galpha-o binding response, % at 10 µM | hit rate 99% among 1,600;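 further: fluorescently labeled Galpha-o bound to GDP with aluminium fluoride binding biotinylated RGS beads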
Avidin counter: interferes with biotinylated probe binding to avidin beads; 1,700 tested, under 10 active; shares compounds with RGS16-Gao; AID 1783; inhibition, % at 10 µM; streptavidin beads, fluorescein-biotin binding, flow cytometry;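 active means inhibition above 50%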;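 further: median green fluorescence of gated singlet beads compared with DMSO control wells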
RGS8-Gao single: RGS8-Galphao interaction regulation, single point confirmation; AID 1836; bead-based flow cytometry RGS8-Galphao binding, fluorescence; actives lie on both sides; hit rate 3% among 1,700; binding response (% of control), % at 10 µM; shares compounds with RGS16-Gao; in the data active means binding response below about 72% or above about 130%; inactive means in between;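 further: Galphao activated as GDP AlF4 complex before binding bead RGS8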
RGS7-Gao single: confirmation of regulators of human RGS7-Galphao interaction; shares compounds with RGS16-Gao; bead-based flow cytometry RGS7-Galphao binding; actives lie on both sides; response (percent of control binding), % at 10 µM; hit rate 7.8% among 1,700; AID 1837; in the data active means response below about 75% or above about 130%; inactive means in between;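 further: fluorescent Galphao activated with GDP and aluminum fluoride binding bead-coupled RGS7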
RGS16-Gao single: confirmation of regulators of human RGS16-Galphao interaction; response (% of control binding), % at 10 µM; bead-based flow cytometry, RGS16-Galphao binding; actives lie on both sides; hit rate 4% among 1,700; shares compounds with RGS16-Gao; in the data active means response below about 74% or above about 130%; inactive means in between;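 further: Galphao activated as the GDP aluminium fluoride complex binding bead-coupled RGS16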
RGS4-Gao confirm: RGS4-Galphao interaction regulation, single point confirmation | binding response (% of control), % at 10 µM | RGS4-Galphao binding, multiplexed bead flow cytometry; actives lie on both sides | AID 1840 | hit rate 4% among 1,700 | shares compounds with RGS16-Gao; in the data active means binding response below about 74% or above about 130%; inactive means in between
RGS19-Gao conf: RGS19-Galphao interaction regulation, single point confirmation | bead-based flow cytometry RGS19-Galphao binding; actives lie on both sides | hit rate 5% among 1,700 | AID 1841 | shares compounds with RGS16-Gao | response (percent of control binding), % at 10 µM; in the data active means response below about 50% or above about 160%; inactive means in between
Target sequence (P09471 whole entry, looked up): as above
Target sequence (P49795 whole entry, looked up): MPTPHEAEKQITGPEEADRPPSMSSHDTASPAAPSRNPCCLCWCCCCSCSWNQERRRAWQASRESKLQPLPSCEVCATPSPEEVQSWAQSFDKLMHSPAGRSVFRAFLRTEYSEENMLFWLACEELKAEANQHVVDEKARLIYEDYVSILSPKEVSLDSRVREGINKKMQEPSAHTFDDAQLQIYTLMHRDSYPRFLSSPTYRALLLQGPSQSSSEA
Of the large screens only hits and unclear results are named; the others gave an inactive call (follow-up assays come after a bar, where shown); [ ] = remark or other dose. An excerpt weighted towards active compounds, which were near 1.2% of everything screened. Unless noted, how the calls were made is not given here.

Fc1cccc(F)c1-c1nc(-c2ccc(Cl)cc2)no1	RGS7-Gao reg inconclusive (no result: GSH bead fluor)
COC(=O)C(O)(c1ccc(NC(=S)NC(=O)c2ccc(Cl)cc2Cl)cc1)C(F)(F)F (centres undefined)	none
Cc1ccc(CN2CCCC(C(=O)c3sccc3C)C2)o1 (centres undefined)	none
CCN1CCC2(CC1)NC(=O)c1ccccc1O2	none
O=C(Nc1ccccc1)c1cc([N+](=O)[O-])ccc1N1CCNCC1	RGS7-Gao reg inconclusive, RGS8-Gao reg 59.5 | RGS-Gao 89.5 | Avidin counter inactive | RGS8-Gao single inactive | RGS7-Gao single inactive | RGS16-Gao single inactive | RGS4-Gao confirm inactive | RGS19-Gao conf inactive
CN(C)C(=O)Oc1c(Cl)cc(Cl)c2ccccc12	none
CN(C)C(=O)Oc1ccc(Cl)c2cccnc12	RGS8-Gao reg 57.2 | RGS-Gao 75.2 | Avidin counter inactive | RGS8-Gao single inactive | RGS7-Gao single inactive | RGS16-Gao single inactive | RGS4-Gao confirm inactive | RGS19-Gao conf inactive
CC1C(c2cccs2)=[N+]([O-])C(C)(C(=O)c2cccs2)N1O (centres undefined)	RGS7-Gao reg 158.7[activator], RGS8-Gao reg 146.6[activator], RGS4-Gao reg 156.7[activator] | Avidin counter inactive | RGS8-Gao single inactive | RGS7-Gao single inactive | RGS16-Gao single inactive | RGS4-Gao confirm inactive | RGS19-Gao conf inactive
CCN1CCN(c2ccc([N+](=O)[O-])cc2C(=O)OC)CC1	none
COc1cccc(C(=O)C2CCCN(Cc3ccc4nsnc4c3)C2)c1 (centres undefined)	RGS7-Gao reg 25.6, RGS8-Gao reg 48.3 | RGS-Gao 72.3 | Avidin counter inactive | RGS8-Gao single inactive | RGS7-Gao single inactive | RGS16-Gao single inactive | RGS4-Gao confirm inactive | RGS19-Gao conf inactive
N#CC(c1ccccc1)N1CCOCC1 (centres undefined)	RGS7-Gao reg inconclusive (no result: GSH bead fluor)
CCN1CCN(C(=O)COc2ccc(S(=O)(=O)N(C)Cc3ccccc3)cc2)CC1	RGS16-Gao 24.4 | RGS-Gao 81.7 | Avidin counter inactive | RGS8-Gao single inactive | RGS7-Gao single inactive | RGS16-Gao single inactive | RGS4-Gao confirm inactive | RGS19-Gao conf inactive
CCN(C(C)=O)c1cccc(-c2ccnc3c(C#N)cnn23)c1	none
COC(=O)C(O)(c1ccc(NC(=O)NC2CCCCC2)cc1)C(F)(F)F (centres undefined)	Avidin bead fluor 83, RGS7-Gao reg 157.2[activator], RGS4-Gao reg 174.8[activator] | Avidin counter inactive | RGS8-Gao single inactive | RGS7-Gao single 58.6 | RGS16-Gao single inactive | RGS4-Gao confirm 73.1 | RGS19-Gao conf inactive
COc1cc(CC2(CCc3ccncc3)C(=O)N(C)C(=O)N(C)C2=O)cc(OC)c1OC	RGS8-Gao reg 57.9 | RGS-Gao 101.4 | Avidin counter inactive | RGS8-Gao single inactive | RGS7-Gao single inactive | RGS16-Gao single inactive | RGS4-Gao confirm inactive | RGS19-Gao conf inactive
Cc1nnc2ccc(N3CCN(C)CC3)nn12	RGS8-Gao reg 144.5[activator] | RGS-Gao 120.9 | Avidin counter inactive | RGS8-Gao single inactive | RGS7-Gao single inactive | RGS16-Gao single inactive | RGS4-Gao confirm inactive | RGS19-Gao conf inactive
C=CCN1CC[C@]23c4c5ccc(O)c4O[C@H]2C(=O)CC[C@@]3(O)[C@H]1C5	RGS7-Gao reg 34.1, RGS8-Gao reg 57.0, RGS4-Gao reg 47.8 | Avidin counter inactive | RGS8-Gao single inactive | RGS7-Gao single inactive | RGS16-Gao single inactive | RGS4-Gao confirm inactive | RGS19-Gao conf inactive
COc1ccc(C(=O)C2(C)N(O)C(C)C(c3cccs3)=[N+]2[O-])cc1 (centres undefined)	none
CN=C(SCC(=O)c1cccc(Cl)c1)c1c(O)n(C)c(=O)n(C)c1=O	RGS7-Gao reg inconclusive (no result: GSH bead fluor)
CN1CCN(c2ncc(C=O)s2)CC1	none
NC(=O)CS(=O)C(c1ccccc1)c1ccccc1 (centres undefined)	none
Cc1cc(OC(=O)N(C)C)n(-c2ccccc2)n1	RGS7-Gao reg inconclusive, RGS8-Gao reg 9.2, RGS4-Gao reg -23.1, RGS16-Gao -15.0 (no result: GSH bead fluor) | Avidin counter inactive | RGS8-Gao single inactive | RGS7-Gao single inactive | RGS16-Gao single inactive | RGS4-Gao confirm inactive | RGS19-Gao conf inactive
Cn1c(O)c(C=NCCCCCCCCCCC(=O)O)c(=O)n(C)c1=O	RGS7-Gao reg inconclusive (no result: GSH bead fluor)
Cc1nccn1Cc1ccc(Cl)nc1	none
OC(Cn1c2ccccc2c2ccccc21)C[n+]1cccc2ccccc21 (centres undefined)	Avidin bead fluor 78, RGS7-Gao reg 153.5[activator] | RGS-Gao 122.7 | Avidin counter inactive | RGS8-Gao single inactive | RGS7-Gao single 141.1[activator] | RGS16-Gao single inactive | RGS4-Gao confirm 131.8[activator] | RGS19-Gao conf 199.0[activator]
O=C(Cc1ccccc1)N1CCN(C/C=C/c2ccccc2)CC1	RGS7-Gao reg 7.9, RGS8-Gao reg 28.6, RGS4-Gao reg -8.3, RGS16-Gao -0.6 | Avidin counter inactive | RGS8-Gao single inactive | RGS7-Gao single inactive | RGS16-Gao single inactive | RGS4-Gao confirm inactive | RGS19-Gao conf inactive
CCCCCCC[n+]1ccc(-c2cc[n+](CCCCCCC)cc2)cc1	RGS16-Gao 12.9 | RGS-Gao 115.0 | Avidin counter inactive | RGS8-Gao single inactive | RGS7-Gao single inactive | RGS16-Gao single inactive | RGS4-Gao confirm inactive | RGS19-Gao conf inactive
CCOP(=S)(OCC)SCC(=O)NC(C)(CC)C(=O)O (centres undefined)	RGS16-Gao -104.8 | RGS-Gao 74.4 | Avidin counter inactive | RGS8-Gao single inactive | RGS7-Gao single inactive | RGS16-Gao single inactive | RGS4-Gao confirm inactive | RGS19-Gao conf inactive

Screening results deposited in PubChem BioAssay by NMMLSC.
